The record followed here is PubChem BioAssay AID602143 (Vanderbilt Specialized Chemistry Center, 2011).

Structures are written as SMILES. Several values for one entry are separate records, joined by “and”; a condition that tells them apart may be missing. Equal entries are not always repeated. Values without a mark were called inactive. Activity calls are given as the source filed them. Cut-off read from the data, not from the text of the source: active = remaining activity below about 50%; inactive = the rest.

The target in the assay is Phospholipase D2 (Homo sapiens) (UniProt O14939). Briefly: cellular phospholipase D2 activity inhibition – cell-based, HEK293, single concentration (AID 602143).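 Note: tested at 200 nM.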 Conditions: HEK293 cellular PLD2 activity, percent of control; active compounds read low.
Sequence of Phospholipase D2 (Homo sapiens) (O14939 whole entry, looked up): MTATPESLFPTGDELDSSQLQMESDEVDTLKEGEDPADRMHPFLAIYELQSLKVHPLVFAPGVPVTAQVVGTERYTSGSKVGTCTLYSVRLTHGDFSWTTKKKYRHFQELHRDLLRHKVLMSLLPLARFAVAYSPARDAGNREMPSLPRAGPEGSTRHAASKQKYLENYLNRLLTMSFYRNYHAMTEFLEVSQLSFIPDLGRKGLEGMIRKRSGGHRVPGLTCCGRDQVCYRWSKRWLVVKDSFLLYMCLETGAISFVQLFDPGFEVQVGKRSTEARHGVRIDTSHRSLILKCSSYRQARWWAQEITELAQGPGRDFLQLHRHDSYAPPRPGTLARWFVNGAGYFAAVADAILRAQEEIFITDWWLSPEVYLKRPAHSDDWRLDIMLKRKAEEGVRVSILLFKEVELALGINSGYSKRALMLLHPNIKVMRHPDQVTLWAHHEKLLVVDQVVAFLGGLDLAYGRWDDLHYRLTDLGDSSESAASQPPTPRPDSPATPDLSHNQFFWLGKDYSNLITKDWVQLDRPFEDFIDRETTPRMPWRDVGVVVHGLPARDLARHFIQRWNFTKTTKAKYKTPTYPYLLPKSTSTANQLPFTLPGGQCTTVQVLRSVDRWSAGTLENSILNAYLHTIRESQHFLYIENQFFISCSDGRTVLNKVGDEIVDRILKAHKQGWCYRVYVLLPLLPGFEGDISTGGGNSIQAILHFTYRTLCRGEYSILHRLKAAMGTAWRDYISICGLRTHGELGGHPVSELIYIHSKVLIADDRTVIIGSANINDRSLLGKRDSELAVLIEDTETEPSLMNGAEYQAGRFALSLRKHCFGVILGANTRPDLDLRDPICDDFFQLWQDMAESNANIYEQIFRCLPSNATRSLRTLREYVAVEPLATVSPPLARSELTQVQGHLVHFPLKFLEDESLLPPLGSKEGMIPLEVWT
Sequence of Phospholipase D2 (Homo sapiens) (O14939 whole entry, looked up): as above
With `Cn1c(C(=O)NCCN2CCN(c3ccncc3)CC2)cc2ccccc21`, the remaining activity is 109%.
Turning to `O=C1c2ccccc2C(=O)N1CCCN1CCC(c2nc3ccccc3[nH]2)CC1`, the remaining activity is 82.5%.
The same measure for `Cc1ccc(S(=O)(=O)NCCN2CCC(n3c(=O)[nH]c4ccccc43)CC2)cc1`: 77.3%; for `C[C@@H](CN1CCC(n2c(=O)[nH]c3cc(I)ccc32)CC1)NC(=O)c1ccc2ccccc2c1`: 101%.
`CC(C)[C@@H](CN1CCC(n2c(=O)[nH]c3ccccc32)CC1)NC(=O)[C@@H]1C[C@H]1c1ccccc1`: the remaining activity was 74%.
Turning to `CCS(=O)(=O)NCCN1CCC(n2c(=O)[nH]c3ccccc32)CC1`, the remaining activity was 100%.
Regarding `O=C(NCCN1CCN(c2ccncc2)CC1)c1ccc(F)cc1O`, the remaining activity was 112%.
`C[C@@H](CN1CCC2(CC1)CN(S(C)(=O)=O)c1ccccc12)NC(=O)[C@H]1C[C@@H]1c1ccccc1`: the remaining activity is 109%.
As for `Nc1ccc(C(=O)NCCN2CCC(n3c(=O)[nH]c4ccccc43)CC2)cc1OC(F)(F)F`, the remaining activity is 76.5%.
Take `C[C@@H](NC(=O)NCCN1CCC(n2c(=O)[nH]c3ccccc32)CC1)c1ccccc1`: the remaining activity is 107% and 123%.
The same measure for `O=C(NCCN1CCC(n2c(=O)[nH]c3ccccc32)CC1)Nc1ccccc1C(F)(F)F`: 114%; for `O=C(c1ccc(Cl)cc1)N1CCC(n2c(=O)[nH]c3cc(Cl)ccc32)CC1`: 60.2%.
As for `COc1ccccc1NC(=S)NCCN1CCC(n2c(=O)[nH]c3ccccc32)CC1`, the figure is 126%.
Regarding `C[C@@H](CN1CCC(n2c(=O)[nH]c3cc(-c4ccc(C(F)(F)F)cc4)ccc32)CC1)NC(=O)[C@H]1C[C@@H]1c1ccccc1`, the remaining activity is 70.9%.
For `C[C@H](CN1CCC2(CC1)CNCc1ccccc12)NC(=O)c1cnc2ccccc2c1`, the remaining activity is 100%.
With `O=C(NCCN1CCC(C(=O)NCc2ccc(Cl)cc2)CC1)c1ccc2ccccc2c1`, the remaining activity is 106%.
In the case of `C[C@@H](CN1CCC2(C=Cc3ccccc32)CC1)NC(=O)c1cnc2ccccc2c1`, the remaining activity was 77.4%.
As for `COc1ccc2c(c1)c(CC(=O)NCCN1CCC(n3c(=O)[nH]c4ccccc43)CC1)c(C)n2C(=O)c1ccc(Cl)cc1`, the figure is 73.8%; as for `O=C1c2ccccc2C(=O)N1CCCNCc1ccccn1`, 116%.
For the compound `C[C@H](CN1CCC2(CC1)CNc1ccccc12)NC(=O)c1ccc2ccccc2c1`, the remaining activity is 53.8%.
Regarding `O=C(NCCN1CCC(n2c(=O)[nH]c3ccccc32)CC1)c1cc2ccccc2c2c1ccc1ccccc12`, the remaining activity is 76.6%.
Take `CN(C)c1cccc2c(S(=O)(=O)NCCN3CCC(n4c(=O)[nH]c5ccccc54)CC3)cccc12`: the remaining activity is 112%.
Take `O=C(NCCN1CCC(c2nc3ccccc3[nH]2)CC1)c1ccc2ccccc2c1`: the remaining activity is 95.1%.
Consider `O=C(NCCN1CCN(c2ccncc2)CC1)c1ccc(F)cc1`, for which the remaining activity was 102%.
Take `O=C(NCCN1CCC(n2c(=O)[nH]c3ccccc32)CC1)Nc1ccccc1F`: the remaining activity is 105%.
For `O=C1c2ccccc2C(=O)N1CCCN1CCC(n2c(=O)[nH]c3ccccc32)CC1`, the remaining activity is 97.3%.
Turning to `O=C(NCCN1CCC(C(=O)NCCCN2CCOCC2)CC1)c1ccc2ccccc2c1`, the remaining activity was 125%.
Regarding `O=C(NCCN1CCC(n2c(=O)[nH]c3ccccc32)CC1)c1ccc2ccc3c4c2c1CC=C4CC=C3`, the remaining activity was 79.2%.
Consider `Cc1ccc(C(=O)N[C@@H](C)CN2CCC(n3c(=O)[nH]c4c(F)cccc43)CC2)cc1`, for which the remaining activity was 98.2%.
As to `COc1cccc(N2CCN(CCNC(=O)c3ccc(Cl)cc3)CC2)c1`, the remaining activity is 109%.
Turning to `O=C(NCCN1CCC(n2c(=O)[nH]c3ccc(F)cc32)CC1)c1cccc2c1C(=O)c1ccccc1-2`, the remaining activity was 0% (active).
As for `O=C1c2ccccc2C(=O)N1CCCNc1ccc2ccccc2c1`, the figure is 91.8%; as for `CN1CCC2(CCN(CCNC(=O)[C@H]3C[C@@H]3c3ccccc3)CC2)C1=O`, 102%; as for `O=C(NCCN1CCC(n2c(=O)[nH]c3ccc(F)cc32)CC1)c1ccc(Cl)c(Cl)c1`, 0% (active).
The same measure for `O=C(NCCN1CCC(n2c(=O)[nH]c3cc(I)ccc32)CC1)c1ccc(Cl)cc1`: 36.7% (active); for `CC(=O)c1cccc(NC(=O)NCCN2CCC(n3c(=O)[nH]c4ccccc43)CC2)c1`: 118%.
As to `O=C(NCCN1CCC2(CC1)CCN(c1ccccc1)C2=O)c1ccc2ccccc2c1`, the remaining activity is 55%.
As to `O=c1[nH]c2ccccc2n1C1CCN(CCNS(=O)(=O)c2ccccc2C(F)(F)F)CC1`, the remaining activity was 98%.
As for `CC(C)[C@@H](CN1CCC(n2c(=O)[nH]c3ccccc32)CC1)NC(=O)c1cc2cc(F)ccc2[nH]1`, the remaining activity was 79.5%.
As for `O=C(NCCN1CCC2(CC1)CNCc1ccccc12)c1ccc2ccccc2c1`, the figure is 103%.

By remaining activity is commonly meant the signal under treatment as a percentage of the control signal.
